# Measurements from PubChem BioAssay (EPA / NIEHS).
# Calls of active or inactive are those of the source. Rule for the calls: active = hit-call score of the fitted dose curve at least 0.9, where 1 is the maximum; inactive = score below 0.9.
# Assay: CEETOX_H295R_ESTRADIOL: CeeTox H295R High-throughput Steroidogenesis Assay for Estradiol (AID 2283440);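 note: estradiol secreted into medium quantified by LC-MS/MS after dansyl derivatisation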
# Settings: actives raise or lower the signal
# Experimental: CEETOX_H295R is a cell-based, multiplexed-readout assay that uses H295R, a human adrenal gland cell line, with measurements taken at 48 hours after chemical dosing in a 96-well plate.CEETOX_H295R_ESTRADIOL is one of 23 assay component(s) measured or calculated from the CEETOX_H295R assay. It is designed to make measurements of hormone induction, a form of inducible reporter, as detected with absorbance signals by HPLC-MS-MS technology.Data from the assay component CEETOX_H295R_ESTRADIOL was analyzed into 1 assay endpoint. This assay endpoint, CEETOX_H295R_ESTRADIOL, was analyzed with bidirectional fitting relative to DMSO as the negative control and baseline of activity. […] To generalize the intended target to other relatable targets, this assay endpoint is annotated to the steroid hormone intended target family, where the subfamily is estrogens.
# Cell culture and media preparation procedures were conducted in accordance with OECD Test No. 456 guidelines, with minor modifications. H295R cells (ATCC CRL-2128) were expanded for 5 passages and frozen in batches in liquid nitrogen. Prior to the steroidogenesis assay, H295R cells were thawed and passed at least 4 times. The maximum passage was 10. Cells were maintained in a 1:1 mixture of DMEM/F12 supplemented with 5ml/L ITS+ Premix (BD Bioscience) and 12.5 ml/L Nu-Serum (BD Bioscience). After seeding cells into 96-well plates at 50-60% confluency, cells were allowed to adhere overnight. Prior to chemical testing, culture medium was replaced with 175 uL medium containing 10 uM forskolin to stimulate steroidogenesis for 48 hours. Following prestimulation, forskolin medium was replaced with medium containing test chemical solubilized in DMSO (ensuring a final concentration of 0.1% DMSO). Test chemicals were incubated for 48 hours, then the medium was removed and split into 2 vials containing approximately 75uL each, and stored at -80 C prior to hormone analysis. For steroid quantification, media samples were shipped to OpAns, LLC (Durham, NC) on dry ice, and samples were thawed to room temperature prior to liquid-liquid extraction. Steroid hormones were extracted from media samples using methyl tertbutyl ether (MTBE). An extra derivatization with dansyl chloride was included for estrogen (estrone and estradiol) detection only. Steroid hormones were separated by HPLC, eluted using a reverse phase C18 gradient with electrospray positive ionization, followed by quantification by tandem mass spectrometry (MS/MS). Data were acquired on a MassHunter Workstation Acquisition version B03.01 (Agilent Technologies, Inc.) and processed using MassHunter Quantitative Analysis for QQQ. Accuracy was determined for each hormone analyte from 3 standards to determine upper and lower limits of quantification (ULOQ and LLOQ, respectively) using a 7-point standard curve. Precision and accuracy of the extraction and quantification methods were calculated as the percent relative standard deviation (%RSD) of the spiked standards and percent spiked standard recovered, respectively. […] Test medium was removed following chemical exposure, and cell viability was evaluated in the same wells by MTT. MTT procedures were as follows: after removal of test medium, 500 uL of 0.5 mg/ml of 3-[4,5-dimethylthiazol-2-y]2,5-diphenyltetrazoliumbromide solution was added to the cells. Following a 4-hour incubation at 37 C and 5% CO2 to allow formazan-crystal formation, the MTT solution was removed and blue formazan salt crystals were solubilized using 500uL anhydrous isopropanol with shaking for 20 minutes. Absorbance was read at 570 and 650nm using a Packard Fusion microplate reader. Background correction of absorbance units was used to determine percent change relative to controls. […] When a test chemical reduced cell viability to 20% - 70%, the test chemical was diluted 10-fold and re-evaluated, but if cell viability was <20%, then the test chemical was diluted 100-fold and re-evaluated. […]
Compound,outcome,AC50
CCCCCCCCCCCCN1CCOCC1,inactive,
c1ccc(OCCOc2ccccc2)cc1,inactive,
OCCCO,inactive,
O=C(OCc1ccccc1)c1ccccc1O,inactive,
CC(=O)C1=C(C)[C@@H]2C[C@@]3(C1)[C@H](C)CC[C@H]3C2(C)C,inactive,
COc1ccc2[nH]cc(CCNC(C)=O)c2c1,inactive,
CCCc1ccc(O)cc1,inactive,
OCC=Cc1ccccc1,inactive,
CCCCCC(=O)O[C@]1(C(C)=O)CC[C@H]2[C@@H]3CCC4=CC(=O)CC[C@]4(C)[C@H]3CC[C@@]21C,,13.4 µM (active)
CC(=O)c1ccc2ccccc2c1,inactive,
